This is an account of results in PubChem BioAssay (NCATS).

Inconclusive results are not listed. The source made the active and inactive calls. Calls come from the whole dose curve; as a rule, active = well fitted curve in the direction sought with a large enough effect; inconclusive = small, poorly fitted or top-dose-only effect, or another doubt; inactive = no such curve, though single readings can be large or run the other way.
Potency is the fitted concentration of half-maximal effect.

The nature of the experiment: qHTS for differential inhibitors of proliferation of Plasmodium falciparum line HB3 (AID 1886).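 Note: parasites grown with compound for 72 h before SYBR Green readout.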 Particulars: Potency: Plasmodium falciparum HB3 proliferation inhibition; series mostly up to 28.7 µM. In general terms: In qHTS, concentration-response curves come from the screen itself.
Regarding `O=C(Nc1ccccc1)c1cc([N+](=O)[O-])ccc1Cl`, the Potency was 10 µM (active). The value for `CC(C)(C=O)Cc1cc(C(C)(C)C)c(O)c(C(C)(C)C)c1` was “inactive”; that for `CCCCCCCCCCCCCCCCCC(=O)OC(CC(=O)O)C[N+](C)(C)C` (stereo unspecified) was “inactive”; that for `NC[C@@H]1O[C@H](C23CC4CC(CC(C4)C2)C3)Cc2c1ccc(O)c2O` was 2.82 µM (active).

As for `O=C(Nc1cccc(C(=O)Nc2ccc(S(=O)(=O)O)c3cc(S(=O)(=O)O)cc(S(=O)(=O)O)c23)c1)Nc1cccc(C(=O)Nc2ccc(S(=O)(=O)O)c3cc(S(=O)(=O)O)cc(S(=O)(=O)O)c23)c1`, the Potency entry is “inactive”. Turning to `CN1CCc2ccccc2Cc2[nH]c3ccccc3c2CC1`, the Potency is 10 µM (active). The value for `Cc1ccccc1CNc1ncnc2c1ncn2C1OC(CO)C(O)C1O` (stereo unspecified) was “inactive”. Consider `Cc1cc(NC(=O)Nc2ccc3c(ccn3C)c2)sn1`, for which the Potency is 12.6 µM (active). The value for `O=C(O)[C@@H]1C[C@H](C(=O)O)N1` was “inactive”; that for `O=C1C(SCCO)=C(SCCO)C(=O)c2ccccc21` was 2 µM (active); that for `CCCCCC(O)c1cccc(OCc2ccc3ccccc3n2)c1` (stereo unspecified) was 12.6 µM (active). The value for `Oc1ccc(C2CNCc3sccc32)cc1O` (stereo unspecified) was 11.2 µM (active); that for `COc1ccccc1N1CCN(CCCCNS(=O)(=O)c2cccc3c(N(C)C)cccc23)CC1` was 12.6 µM (active). The value for `O=c1[nH]c2cc(C(F)(F)F)ccc2n1-c1cc(C(F)(F)F)ccc1O` was 12.6 µM (active). Take `CCCN(CC1CC1)c1nc(C)nc(Nc2c(Cl)cc(Cl)cc2Cl)c1Cl`: the Potency was 4.47 µM (active). The value for `CCCCCCCC/C=C\CCCCCCCC(=O)NCCO` was 4.47 µM (active). The value for `CO/N=C(\C(=O)N[C@@H]1C(=O)N2C(C(=O)O)=C(COC(C)=O)CS[C@H]12)c1csc(N)n1` (stereo in doubt) was “inactive”; that for `Ic1ccc(N2CCN(Cc3c[nH]c4ncccc34)CC2)cc1` was 11.2 µM (active). For the compound `C#CCN1C(C)=C(C(=O)OC)C(c2cccc([N+](=O)[O-])c2)C(C(=O)OCC)=C1C` (stereo unspecified), the Potency is 7.94 µM (active). The value for `Oc1cc(O)cc(/C=C/c2ccc(O)c(O)c2)c1` was 12.6 µM (active); that for `Fc1ccc(C(OCCCc2cnc[nH]2)c2ccc(F)cc2)cc1` was 2.51 µM (active); that for `CC12C(=O)OC(=O)C1(C)C1CCC2O1` (stereo unspecified) was 3.98 µM (active).

`N[C@@H](CC(=O)O)C(=O)O`: the Potency result was “inactive”. The value for `Nc1ccn([C@@H]2O[C@H](CO)[C@@H](O)[C@@H]2O)c(=O)n1` was “inactive”; that for `CC(C)Cc1ccc([C@H](C)C(=O)O)cc1` was “inactive”. The value for `CN(C)C(N)=NCCC[C@H](N)C(=O)O` was “inactive”; that for `CC[C@@H](C)[C@H]1O[C@]2(CC[C@@H]1C)C[C@@H]1C[C@@H](C/C=C(\C)[C@@H](O[C@H]3C[C@H](OC)[C@@H](O[C@H]4C[C@H](OC)[C@@H](O)[C@H](C)O4)[C@H](C)O3)[C@@H](C)/C=C/C=C3\CO[C@@H]4[C@H](O)C(C)=C[C@@H](C(=O)O1)[C@]34O)O2` was 1.12 µM (active); that for `O=C1NC(O)=NC1(c1ccccc1)c1ccccc1` was “inactive”.

As to `O=C(O)CCCC[C@@H]1CCSS1`, the Potency result was “inactive”.

Regarding `COc1ccccc1CNCCCCCCNCCCCCCCCNCCCCCCNCc1ccccc1OC`, the Potency was 2 µM (active). `NCCCCCCCCCCN`: the Potency result was “inactive”.
